# Assay results published in PubChem BioAssay (NCI).
# About 83,000 compounds went through this panel and 20% of them were active in at least one assay; those are over-represented in the sample as a whole.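 Results are percent growth after 48 hours of single-concentration exposure. 100 means growth as in untreated cells, lower positive values show inhibition; negative values down to -100 show cell death.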 Unmarked numbers belong to inactive results. Activity calls are given as the source filed them. Rule for the calls: active = growth percent below 10; inactive = the rest.
# Test system: T-47D breast
# Assay: NCI-60 one-dose screen, 48 h (100 = growth as untreated, 0 = no growth, -100 = all killed)
# Settings: 10 µM unless noted
row,Structure (SMILES),growth
1,O=S1(=O)C=C(c2ccccc2)C(c2ccccc2)=C1,-63.4% (active)
2,CCN1C(=O)N(CC)C2C1NN=c1s/c(=C\c3cnc(C)n3C)c(=O)n12 (centres undefined),24.9%
3,CC(=O)O[C@H]1C[C@@H]2C(C)(C)C(=O)CC[C@@]2(C)c2ccc(C(C)C)cc21,102%
4,Cc1ccc2c(=O)cc(C(=O)Nc3sc4c(c3C(=O)NCc3cccnc3)CCCC4)oc2c1C,94%

# Test system: BT-549 breast
# Assay: as above
# Settings: 10 µM unless noted
row,Structure (SMILES),growth
1,[2H]C([2H])([2H])Oc1ccc(F)cc1/C=C/C(=O)/C=C(O)/C=C/c1cc(F)ccc1OC([2H])([2H])[2H],93.3%
2,C=CC(=O)Nc1ccc(Nc2nccc(-c3ccc(N4CCCC4)c(C#N)c3)n2)cc1,45.6%
3,N#CC1=C(N)Oc2ccc3ccccc3c2C1c1ccc([N+](=O)[O-])cc1 (centres undefined),91.7%
4,CCOC(=O)c1nn(CC(O)c2ccccc2)c(NC(=O)Nc2cccc(F)c2)c1C (centres undefined),101%
5,Nn1c(=O)c(=O)[nH]c2c(cnn2-c2ccccc2)c1=O,114%
6,O=[N+]([O-])c1cc(NS(=O)(=O)c2ccccc2)ccc1NS(=O)(=O)c1ccccc1,74.9%
7,C=C1C(=O)O[C@H]2[C@H]1CC/C(COC(=O)NCc1ccc(Cn3c(=O)sn(-c4ccc(C#N)cc4)c3=O)cc1)=C\CC[C@@]1(C)O[C@@H]21,60.4%
8,Cc1nc2c(c(=O)[nH]1)C(c1ccccc1)c1ccc3ccccc3c1O2 (centres undefined),34.1%
9,COC1=C(C)C(=O)N2[C@@H]1[C@H](c1ccccc1)OC21C=CC(=O)C=C1,-34.1% (active)
10,COc1cccc(CCNc2ncnc3c2ncn3Cc2nnc3c4ccccc4c(Cl)nn23)c1,47.8%
11,Fc1ccc(Cn2cc(CSc3nc4ccccc4o3)nn2)cc1,103%
12,CC(=O)ON1CCCC(P(=O)(OCCSC(=O)C(C)(C)C)OCCSC(=O)C(C)(C)C)C1=O (centres undefined),30.9%
13,O=c1cc(-c2ccccc2)[nH]c2ncc(-c3ccc(F)cc3)n12,64.1%
14,COC(=O)c1ccc(NC(=O)Nc2ccc(C(=O)OC)cc2)cc1,99%
15,N#C/C(=C\c1ccc(-c2cccc(C(F)(F)F)c2)o1)c1ccccc1,96.6%
16,COc1ccc2cc(-c3ccnc4c(N=Nc5ccc(Cl)cc5)c(N)nn34)ccc2c1,99.9%
17,O=C(Cc1ccc(NC(=O)c2cccc(Cl)c2)cc1)NCc1ccccc1,61%
18,CCS/C(Nc1ccccc1)=C(\C#N)C(=O)Nc1ccc(OC)cc1,40.5%
19,CC[N+]1(CC)CC[N+]2(CCCC(C)CC2)CC1 (centres undefined),113%
20,COc1ccc(C(=O)/C=C/c2ccc(Cl)cc2)cc1S(=O)(=O)Nc1c(N)nc(SC)[nH]c1=O,60.5%

row,Structure (SMILES),growth
1,C=C1C(=O)O[C@H]2[C@H]1CC/C(COC(=O)/C=C/C(=O)OC/C1=C/CC[C@@]3(C)O[C@H]3[C@H]3OC(=O)C(=C)[C@@H]3CC1)=C\CC[C@@]1(C)O[C@@H]21,93.9%
2,O=C1/C(=C\c2cccc3nccnc23)SC(=S)N1CCc1ccc(O)cc1,96%
3,O=S(=O)(NCCNc1nccc(-c2c(-c3ccc(F)c(O)c3)nc3sccn23)n1)c1ccc(F)cc1,49.5%
4,CC/C=C\C[C@H](O)C/C=C1/C(=O)C=C[C@@H]1C/C=C\CCCC(=O)O,46.2%
5,O=C1/C=C/[C@@H](O)[C@@H]2C[C@@H](O)C[C@H]2/C=C/CCC[C@H](CCO)O1,8.06% (active)
6,COc1cc(-c2nc3sccn3c2-c2ccnc(NCCNS(=O)(=O)c3ccc(Cl)cc3)n2)ccc1F,30.9%
7,C#Cc1cccc(Nc2nc(C)nc3cc(NC(=O)CCl)ccc23)c1,-71.2% (active)
8,O=C(NNC(=O)c1ccc(NC(=O)c2ccccn2)cc1)Nc1ccc2ccccc2c1,107%
9,CC1(C)C(N)=Nc2cc(OCCCN3Cc4ccccc4C3)c(OCC3CC3)cc21,76.5%
10,CN(CCC(=O)c1ccccc1)CCC(=O)c1ccccc1,79.7%
11,CCSc1oc(C)nc1[P+](c1ccccc1)(c1ccccc1)c1ccccc1,12.4%
12,C=CCC(CCCC)(C(=O)OCC)C(=O)OCC,96.7%
13,Fc1cccc(-c2ccc3c(c2)C2(CCNCC2)CN3)c1,93.1%
14,CN(C)S(=O)(=O)Oc1ccc(-c2sc3cc(OS(=O)(=O)N(C)C)ccc3c2C(=O)c2ccc(OCCN3CCCCC3)cc2)cc1,79.6%
15,COc1cc2c(cc1OCCCCN1CCN(C(=S)SCCC(C#N)(c3ccccc3)c3ccccc3)CC1)N=C[C@@H]1CCCN1C2=O,-91.8% (active)
16,CC(C)(C)n1cc(-c2ccnc(NCCNS(=O)(=O)c3ccc(O)cc3)c2)c(-c2cccc(O)c2)n1,93.6%
17,O=S1(=O)C=C(c2ccccc2)C(c2ccccc2)=C1,79.6%
18,CCN1C(=O)N(CC)C2C1NN=c1s/c(=C\c3cnc(C)n3C)c(=O)n12 (centres undefined),50.1%
19,CC(=O)O[C@H]1C[C@@H]2C(C)(C)C(=O)CC[C@@]2(C)c2ccc(C(C)C)cc21,101%
20,Cc1ccc2c(=O)cc(C(=O)Nc3sc4c(c3C(=O)NCc3cccnc3)CCCC4)oc2c1C,107%
